How the values were obtained:
Test in all cases: PBM binding z-score (relative to random genomic background probes); higher = stronger binding; sequences stand for … in GC…GCGATTGACAGCGTAGAATGAAGG
[1] = test system: RARb homodimer (NR concentration 270 nM)
Method in brief: (§1)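 Ligand-free nuclear receptor dimers were bound for 1 h to custom Agilent 4×180K protein-binding microarrays. Detection used antibodies against each partner (one per run). Binding z-scores rest on regression-normalized fluorescence, with random background probes as the reference.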

[2] = test system: RARg:RXRa (NR concentration 270 nM, RXRa partner concentration 90 nM)
Method in brief: as §1

[3] = test system: RARg homodimer (NR concentration 270 nM)
Method in brief: as §1

[4] = test system: RXRa DBDmut IVT, anti-RXR (DBD mutation: RXRa K156A/R161A, NR concentration 90 nM)
Method in brief: as §1

[5] = test system: RXRa homodimer (NR concentration 180 nM)
Method in brief: as §1

[6] = test system: THRa:RXRa (NR concentration 90 nM, RXRa partner concentration 90 nM)
Method in brief: as §1

[7] = test system: THRa homodimer (NR concentration 90 nM)
Method in brief: as §1

[8] = test system: VDR homodimer (NR concentration 270 nM)
Method in brief: as §1

Sequence	PBM binding z-score [1]	PBM binding z-score [2]	PBM binding z-score [3]	PBM binding z-score [4]	PBM binding z-score [5]	PBM binding z-score [6]	PBM binding z-score [7]	PBM binding z-score [8]
CGAACTAGGTCATCCATGACAGTGAATACATTGA	2.92	4	4.72	2.04	2.97	2.84	0.683	1.17
CCGACGGGGGCATAAGGTTACCATAAGCCAGCCC	2.78	4.76	3.14	2.15	3.62	3.58	1.76	2.1
CAAACTAGGCCACGAAAGGTCAAAGTCGAATGAC	4.95	6.06	5.76	1.47	6.58	4.26	0.939	2.37
CAAACTAGGTCAGGAAAGGTCAAAGTCGAATGAC	5.66	6.84	7.48	1.51	6.81	4.74	1.62	3.13
CAAACTAGGTCAAGGTCATAGTCGGTTTGTGCCA	4.91	5.78	6.44	2.95	5.54	4.38	3.83	4.29
GCATATAGGTAATACAAGGTGAAGGTCCGATTGT	1.04	0.61	0.653	0.103	0.694	4.08	1.09	-0.214
TCTTGTAGATCAAGCCGGTTAAGAAAGCCTGAGT	0.000492	-0.162	-0.393	0.918	0.161	-0.0654	-0.203	0.0355
CTCGAGAGGTCGTGCTCAGGTGAGTATACCAAAC	2.12	4.24	2.53	2.74	3.82	4.08	1.06	1.49
GCAGACAGGTGAAACGCAAGTAACTCAGGGTGGC	-0.222	0.227	0.311	-0.514	0.606	0.23	-0.701	-0.62
AGAATGAGGTTATTAAGATCAGGGTATTGCGGTC	0.948	1.09	0.753	1.79	1.62	2.17	0.854	1.29
CGAACTGGGTCATTGACAGGACAGTGAATAGTAA	2.17	4.32	3.3	1.94	2.88	2.41	0.357	1.05
AGAATGAGGTTAAGATCCGGGAAACAGAATACAT	0.774	2.06	1.4	0.76	2.46	2.37	0.603	0.257
TCGAGAAGGTTAGGGGCATTCAGAATGGCGTCGA	1.46	1.08	0.841	0.703	1.45	1.12	0.127	0.971
GCTGCTAGGTCAGATTGGTCAGCTAACGGGTACG	2.58	2.22	3.18	0.569	1.11	1.73	0.354	0.117
ATACCAAGTTGATCGTGAGGTCGTTGATACTAAC	1.39	1.26	0.677	1.34	1.08	2.75	2.33	3.08
AGAACGAGGGCACGCTGAGCTGATAGCAGAGTAG	0.904	1.83	2.12	1.48	1.2	1.39	-0.398	0.48
ACTAGTTGGTCAGCTGAGATCACACACAATTCGG	0.406	0.638	0.88	0.396	0.449	0.991	-0.107	-0.0701
CGTCAAAGATCAACTAAGGTAACGTAAAGCACGC	0.577	0.743	0.647	0.338	0.921	4.69	1.79	0.342
AGAAAGAGGTTATACGTAGATCAGGGAAGAAAGT	1.42	2.21	1.59	1.23	2.93	1.52	0.336	0.623
CGAACTAGGTCATTGGCAGGACAGTGAATAGTAA	2.75	4.52	4.07	2.36	2.52	3.09	0.749	0.995
ACTAGGAGGCCAAGGGTCACTCAAGATTAGTCCG	3.93	4.72	4.05	0.5	4.48	2.63	0.41	1.51
ACTAGAAGGCCAAGTTTGGGTCACTCAAACAAAG	2.88	3.27	2.36	0.0906	1.29	3	1.32	0.626
CCTCGGAGGACAGAAGGTCAGAACTGTCCGCTTT	3.17	2.9	2.58	0.39	1.43	1.85	0.203	0.761
TCTCGGAGTACACGAAGGTCAGAGCTTTCCAGAG	3.09	2.44	2.29	1.01	1.77	1.58	-0.377	2.03
TCAGACATGTGAAGGTAACTCAGGTACGCAGTCG	-0.326	0.309	0.138	1.17	0.749	0.981	-0.032	-0.167
TCGAGTAGGTTAGGGGCTTTCAGAATGGCGTCGA	0.146	-0.192	-0.707	0.128	0.00359	-0.109	0.122	-0.301
CTCAAAAGGTCGTGCTCAGGTGAGTATACCAAAC	2.79	5.29	3.99	2.02	4.73	4.13	1.02	0.794
CTCGTAAGGTCGTGCTCAGGTGAGTATACCAAAC	2.05	3.84	2.77	2.39	2.68	4.18	2.99	1.5
AGAATGAGGTTATTAAGATCAGGGCATTGCGGTC	1.67	1.47	1.12	2.13	2.02	2.61	1.18	1.74

Reference: the supplement of paper PMC6555819
